Measured values reported in ChEMBL document CHEMBL1201862, “PubChem BioAssay data set” (2004).
In all, about 58,000 […] went through this assay and about 4,600 (7.9%) were called active. Rule as the data show it: active = GI50 up to about 1.1 µM and inactive = higher. Shown is part of a subset that was picked to be rich in actives. Potency and affinity values are given separately.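 Five compound concentrations were applied to cells in 96-well plates for 48 hours; endpoints were derived by simple linear interpolation of the resulting dose-response curve. GI50 is the concentration that inhibits growth by half.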

tested on: SW-620; experiment: NCI tumour cell line growth inhibition, 48 h

Substance	GI50
cis-Bis[[(trimethylsilyl)methyl]amino]tetrachloroplatinum(IV), CHEMBL2146191	2.4 µM
[Bis(aminomethyl)dimethylsilane]tetrachloroplatinum(IV), CHEMBL2146190	1.89 µM
[Bis(aminomethyl)dimethylsilane]dichloroplatinum (II), CHEMBL2146201	4.86 µM
[Bis(aminomethyl)diethylsilane]tetrachloroplatinum(IV), CHEMBL2146203	0.483 µM
[Bis(aminomethyl)pentamethylenesilane]dichloropaltinum(II), CHEMBL2146202	6.7 µM
[Bis(aminomethyl)pentamethylenesilane]tetrachloropaltinum(IV), CHEMBL2146204	1.06 µM
[Bis(aminomethyl)ethylmethylsilane]tetrachloroplatinum(IV), CHEMBL2146192	1.02 µM
[Bis(aminomethyl)tetramethylenesilane]tetrachloropaltinum(IV), CHEMBL2146189	1.49 µM
CISPLATIN, CHEMBL11359	3.87 µM
mu-(1,7-nanodiamine-N,N')bis-(cis-aminedichloroplatimum (II)), CHEMBL2146215	32.1 µM
[Bis(aminomethyl)tetramethylenesilane]dichloropaltinum(II), CHEMBL2146205	5.16 µM
